Test results: PubChem BioAssay AID686959 (The Scripps Research Institute Molecular Screening Center, 2013)
The source made the active and inactive calls. Cut-off not given; nearly all actives show IC50 up to about 8.1 µM.

Assay: small molecules binding CAG repeat RNA – biochemical, fluorescence, dose response (AID 686959)
Conditions: r(CAG) RNA repeat binding

IC50, active:
Cc1ccc2nc(N3C(=O)C(O)=C(C(=O)c4ccco4)C3c3ccc(C)o3)sc2c1 (stereo unspecified) 624 nM
Cc1ccc2c(c1)c(N=Nc1cccc(C(=O)O)c1)c(O)n2C 5070 nM
Cc1noc(NS(=O)(=O)c2ccc(NC(=O)COc3ccc(Cl)cc3Cl)cc2)c1C 2830 nM
CCOC(=O)C1=C(C)NC(SCc2cc(=O)[nH][nH]2)=C(C#N)C1c1cccs1 (stereo unspecified) 7400 nM
C/C(=N\N=C(/N)SC1CC(=O)N(c2cccc(Cl)c2)C1=O)c1cccs1 (stereo unspecified) 5190 nM
Oc1ccc(/C=N/Nc2ccnc3cc(Cl)ccc23)c(O)c1O 2500 nM
COc1ccc(Cn2c(O)c(/C=N/NC(=O)c3cccnc3)c3ccccc3c2=O)cc1 3070 nM
O=C(O)CCCCCn1c(O)c(C=C2N=c3ccccc3=N2)sc1=S 3870 nM
O=C(O)c1ccc(N2C(=O)CC(SC(=NCc3ccc4c(c3)OCO4)Nc3ccc(F)cc3)C2=O)cc1 (stereo unspecified) 2890 nM
CC(=O)C1=C(O)C(=O)N(c2cc(C(C)(C)C)on2)C1c1ccc(Br)cc1 (stereo unspecified) 2490 nM
CC(C)c1ccc(C2c3[nH]c4ccccc4c3C[C@H]3C(=O)N(c4ccccc4C(=O)N4CCC[C@@H]4C(=O)O)C(=O)N23)cc1 (stereo partly specified) 2840 nM
N#CC1=C(S)N(c2ccccc2)C(c2ccc(-c3cc(Cl)ccc3Cl)o2)NC1=O (stereo unspecified) 1470 nM
Cc1cc(N2C(=O)C(O)=C(C(=O)c3cc4ccccc4o3)C2c2cccc(Cl)c2)no1 (stereo unspecified) 1190 nM
N#CC1=C(N)n2c(s/c(=C\c3ccco3)c2=O)=C(C#N)C1c1ccco1 (stereo unspecified) 5380 nM
CCCOc1ccc(N2C(=O)CC(S/C(N)=N/N=C(\C)c3cccs3)C2=O)cc1 (stereo unspecified) 7760 nM
O=C(C1=C(O)C(=O)N(c2nc3ccc(Cl)cc3s2)C1c1ccco1)c1ccco1 (stereo unspecified) 987 nM
